For 6 compounds, growth results are on record in PubChem BioAssay (NCI).

This is part of a sample that, as a whole, favours compounds with a hit. Of some 83,000 tested, about 20% had one in any assay.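 Method: cells in 96-well plates; compound added at one concentration; 48 h incubation; percent growth measured; values under 10 scored active.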 Values without a mark were called inactive. Calls of active or inactive are those of the source.

Holding throughout (test): NCI-60 one-dose screen, 48 h (100 = growth as untreated, 0 = no growth, -100 = all killed)
What all share (details): 10 µM unless noted

In assay [1] the test system is SK-MEL-2 melanoma.
Assay [2] deals with EKVX NSCLC.
In assay [3] the test system is SN12C renal.
Assay [4] has as its system UO-31 renal.
Assay [5] deals with TK-10 renal.
Assay [6] concerns A498 renal.
For assay [7], the system named is CCRF-CEM leukemia.
Assay [8] deals with MOLT-4 leukemia.
Assay [9] deals with SR leukemia.
In assay [10] the test system is RPMI-8226 leukemia.
In assay [11] the test system is OVCAR-8 ovarian.
Assay [12] relates to OVCAR-5 ovarian.
Assay [13] relates to OVCAR-4 ovarian.
In assay [14] the test system is SK-OV-3 ovarian.
Assay [15] relates to IGROV1 ovarian.
The test system of assay [16] is OVCAR-3 ovarian.
In assay [17] the test system is HS 578T breast.
Assay [18] relates to NCI/ADR-RES ovarian.

As for `COc1ccc(/C(Cl)=N/N=C(\Cl)c2cc(OC)c(OC)c(OC)c2)cc1OC(C)=O`, the growth in assay [1] is 92.3%; in assay [2], 111%; in assay [3] it was 96.1%; in assay [4] it was 65.5%; in assay [5], 81.1%; in assay [6], 90.2%. The growth in [7] is 94.4%; in assay [8] it was 82.4%; in [9], 77.4%; in assay [10], 89.4%; in assay [11], 79.9%; in assay [12], 107%. Moreover, the growth was 99.4% in assay [13]; 80% in assay [14]; 105% in assay [15]; 101% in [16]; 90.4% in assay [17]; 89.1% in assay [18].
As to `CCN(CC)C(=O)C1CCN(C(=O)c2ccccc2)CC1`, the growth in assay [1] is 98.3%; in assay [2] it was 101%; in assay [3] it was 101%; in assay [4], 89.2%; in assay [5] it was 87.1%; in assay [6] it was 85.7%. Besides, the growth in assay [7] was 80.9%; in [8], 92.2%; in [9], 102%; in [10] it was 97.8%; in assay [11] it was 103%; in assay [12], 108%. In addition, the growth in assay [13] was 106%; in assay [14] it was 102%; in assay [15], 103%; in [16], 104%; in assay [17], 97%; in assay [18], 97.9%.
On to `CCc1c(C)c2cc3nc(NCc4ccccc4)oc3c(C)c2oc1=O`, for which the growth in assay [1] was 83.6%; in assay [2], 77.1%; in [3], 73.5%; in assay [4], 80.1%; in assay [5], 77.6%; in assay [6], 49.2%. For the same compound, the growth was 79.6% in assay [7]; 71.9% in assay [8]; 73.5% in [9]; 71.6% in assay [10]; 62.5% in [11]; 89.7% in [12]. In addition, the growth in [13] was 33.9%; in [14], 39.5%; in [15] it was 76.2%; in assay [16], 87%; in assay [17] it was 67.1%; in assay [18], 51.2%.
In the case of `COc1ccc2c(c1)OC(N)=C(C#N)C2c1ccc(F)c(F)c1` (stereo not drawn), the growth in [1] is 32.9%; in assay [2] it was 49.2%; in assay [3], 54.7%; in assay [4], 52.8%; in [5] it was 70.5%; in assay [6], 9.88% (active). Also, the growth in assay [7] is 14.9%; in [8], 28.2%; in assay [9], 12.2%; in assay [10] it was 7.58% (active); in assay [11], 33.9%; in [12], 51.6%. Further, the growth is 73.6% in [13]; 29% in [14]; 53.5% in assay [15]; 15.6% in assay [16]; 35.7% in assay [17]; 17.9% in [18].
As to `NC(=NCCCOc1ccc(F)cc1)Nc1ccc(Cl)c(Cl)c1`, the growth in assay [1] is 95.9%; in assay [2] it was 74.9%; in [3], 66%; in assay [4], 51.6%; in assay [5] it was 69%; in assay [6] it was 60.9%. Further, the growth in assay [7] was 60.4%; in [8] it was 36.1%; in assay [9], 52.1%; in [10], 39.1%; in assay [11] it was 88.6%; in assay [12], 81.5%. The growth in assay [13] is 59.9%; in [14], 99.8%; in [15], 45.9%; in assay [16], 73.3%; in [17], 65.7%; in [18] it was 69.9%.
Turning to `COc1ccc(-c2nnc(SCC(=O)Nc3ccc(C(=O)/C=C/c4ccccc4)cc3)o2)cc1OC`, the growth in [1] was 98%; in assay [2], 100%; in assay [3], 103%; in [4], 83.9%; in assay [5], 96.1%; in assay [6] it was 95.7%. Also, the growth in [7] is 102%; in assay [8], 89.1%; in assay [9] it was 88.1%; in assay [10], 70.5%; in assay [11] it was 98.8%; in [12] it was 106%. Further, the growth is 101% in [13]; 109% in [14]; 103% in assay [15]; 105% in assay [16]; 110% in assay [17]; 93.5% in assay [18].
